Growth data for eight compounds are collected here from PubChem BioAssay (NCI).

About 83,000 compounds went through this panel and 20% of them were active in at least one assay; those are over-represented in the sample as a whole.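 Testing used 96-well plates and a 48-hour single-concentration exposure. Example: -40 means 40% of the starting cells died.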 A number with no mark means an inactive call. Calls of active or inactive are those of the source. The calls were made as follows: active = growth percent below 10; inactive = the rest.

Test in all cases: NCI-60 one-dose screen, 48 h (100 = growth as untreated, 0 = no growth, -100 = all killed)
For one assay, the system named is HCT-15 colon. The following applies: 10 µM unless noted.
Another assay deals with HT29 colon. The following applies: 10 µM unless noted.
The next assay relates to SNB-19 CNS. Conditions: 10 µM unless noted.
Another assay concerns U251 CNS. The following applies: 10 µM unless noted.
The next assay concerns PC-3 prostate. Conditions: 10 µM unless noted.
Another assay concerns SK-MEL-5 melanoma. Conditions: 10 µM unless noted.
Another assay concerns UACC-62 melanoma. The following applies: 10 µM unless noted.
For the next assay, the system named is LOX IMVI melanoma. The following applies: 10 µM.
Another assay relates to SK-MEL-28 melanoma. Conditions: 10 µM unless noted.
For the next assay, the system named is SK-MEL-2 melanoma. The following applies: 10 µM unless noted.
A further assay concerns EKVX NSCLC. Conditions: 10 µM unless noted.
The next assay deals with SN12C renal. Conditions: 10 µM unless noted.
In a further assay the test system is UO-31 renal. The following applies: 10 µM unless noted.
The next assay concerns TK-10 renal. The following applies: 10 µM unless noted.
The next assay relates to ACHN renal. The following applies: 10 µM unless noted.
A further assay concerns CAKI-1 renal. Conditions: 10 µM unless noted.
In another assay the test system is A498 renal. Conditions: 10 µM unless noted.
In a further assay the test system is CCRF-CEM leukemia. Conditions: 10 µM unless noted.
The next assay has as its system MOLT-4 leukemia. The following applies: 10 µM unless noted.
The test system of a further assay is SNB-75 CNS. Conditions: 10 µM unless noted.

As to `COc1ccc2c(c1)c(-c1cc3nc(-c4cn(C)c5ncc(Br)cc45)cc(N)n3n1)cn2C`, the growth in the assay on HCT-15 colon was -48% (active); in the assay with HT29 colon, -88.5% (active); in the assay with SNB-19 CNS, -16.9% (active); in the assay on U251 CNS, -57.3% (active); with PC-3 prostate it was -19.5% (active); with SK-MEL-5 melanoma, -88.1% (active). Also, the growth with UACC-62 melanoma is -82.2% (active); in the assay on LOX IMVI melanoma, -100% (active); in the assay on SK-MEL-28 melanoma it was -92.8% (active); with SK-MEL-2 melanoma, -68.6% (active); in the assay on EKVX NSCLC, -51.6% (active); in the assay with SN12C renal, -75.3% (active). The growth in the assay with UO-31 renal was -58.1% (active); in the assay with TK-10 renal, -40.8% (active); in the assay with ACHN renal it was -92.3% (active); in the assay with CAKI-1 renal it was -39.9% (active); in the assay on A498 renal it was 86.8%; with CCRF-CEM leukemia, -29.2% (active). The growth in the assay on MOLT-4 leukemia was -43.6% (active).
`COc1ccc(/C=C/c2nc3ccccc3c(=O)n2CC(=O)Nc2ccc(OC)cc2)cc1`: the growth is 88.4% in the assay on HCT-15 colon; 72.9% in the assay with HT29 colon; 51.9% with SNB-19 CNS; 25.6% in the assay with U251 CNS; 46.1% in the assay with PC-3 prostate; 92.3% with SK-MEL-5 melanoma. For the same compound, the growth in the assay with UACC-62 melanoma was 74.7%; in the assay on LOX IMVI melanoma it was 64.8%; in the assay with SK-MEL-28 melanoma, 103%; with SK-MEL-2 melanoma, 96%; in the assay on EKVX NSCLC, 114%; in the assay on SN12C renal, 57.3%. Moreover, the growth was 46.9% with UO-31 renal; 48.2% with TK-10 renal; 14% in the assay on ACHN renal; 47.3% with CAKI-1 renal; 130% in the assay on A498 renal; 63.6% with CCRF-CEM leukemia. Also, in the assay on MOLT-4 leukemia, the growth was 78.2%.
With `N/N=C(\N)c1c(N)nc(=S)[nH]c1-c1ccc(Cl)cc1Cl`, the growth was 111% with HCT-15 colon; 111% in the assay with HT29 colon; 93.4% in the assay on SNB-19 CNS; 104% in the assay with U251 CNS; 96.8% in the assay with PC-3 prostate; 108% with SK-MEL-5 melanoma. The growth in the assay on UACC-62 melanoma is 93.8%; in the assay with LOX IMVI melanoma it was 106%; with SK-MEL-28 melanoma, 116%; with SK-MEL-2 melanoma, 109%; with EKVX NSCLC it was 116%; with SN12C renal, 105%. Also, the growth in the assay on UO-31 renal is 85.8%; in the assay on TK-10 renal, 147%; with ACHN renal it was 107%; with CAKI-1 renal, 96.9%; with A498 renal it was 125%; in the assay with CCRF-CEM leukemia, 94.6%. The growth with MOLT-4 leukemia is 90.1%.
With `Cc1ccc2c(c1)nc(-c1ccccc1)n2CC(=O)N=Nc1c(O)[nH]c2ccc(Br)cc12`, the growth is -79.9% (active) in the assay with HCT-15 colon; -67.6% (active) in the assay with HT29 colon; -30.8% (active) in the assay with SNB-19 CNS; -74.3% (active) with U251 CNS; -78% (active) in the assay with PC-3 prostate; -57.3% (active) in the assay with SK-MEL-5 melanoma. Moreover, the growth with UACC-62 melanoma is -87.4% (active); with LOX IMVI melanoma, -93.6% (active); in the assay on SK-MEL-28 melanoma, -88.3% (active); with SK-MEL-2 melanoma, -40.5% (active); in the assay with EKVX NSCLC, -77.2% (active); with SN12C renal it was -72.3% (active). Moreover, the growth was -90% (active) in the assay on UO-31 renal; -10% (active) in the assay on TK-10 renal; -99.9% (active) in the assay on ACHN renal; -65.4% (active) in the assay on CAKI-1 renal; -37.2% (active) with A498 renal; 23.8% with CCRF-CEM leukemia. The growth in the assay with MOLT-4 leukemia was -42.1% (active).
For `Cn1cc(-c2cc3nc(-c4cn(C)c5ncc(Br)cc45)cc(N)n3n2)c2cc(Cl)ccc21`, the growth in the assay on HCT-15 colon is -77.6% (active); in the assay on HT29 colon it was -89.2% (active); in the assay on SNB-19 CNS it was -74.2% (active); with U251 CNS, -67.9% (active); with PC-3 prostate, -62.5% (active); with SK-MEL-5 melanoma it was -77.1% (active). Further, the growth is -96% (active) in the assay with UACC-62 melanoma; -95.1% (active) with LOX IMVI melanoma; -90.7% (active) with SK-MEL-28 melanoma; -76% (active) in the assay on SK-MEL-2 melanoma; -71.1% (active) in the assay on EKVX NSCLC; -87.9% (active) in the assay on SN12C renal. Moreover, the growth in the assay with UO-31 renal is -87.8% (active); with TK-10 renal, -94.9% (active); in the assay on ACHN renal, -100% (active); in the assay with CAKI-1 renal, -71.7% (active); in the assay on A498 renal it was -1.96% (active); in the assay with CCRF-CEM leukemia, -37.4% (active). Further, in the assay with MOLT-4 leukemia, the growth is -47.5% (active).
In the case of `CCCCCCCCc1ccc(S(=O)(=O)Nc2ccc(CC)cc2C(=O)O)cc1`, the growth in the assay with HCT-15 colon is 85.7%; in the assay on HT29 colon, 124%; with SNB-75 CNS, 106%; with U251 CNS, 92.9%; in the assay on PC-3 prostate, 89.7%; in the assay on SK-MEL-5 melanoma, 80.3%. Also, the growth with UACC-62 melanoma was 81.3%; with LOX IMVI melanoma, 99.9%; in the assay on SK-MEL-28 melanoma, 104%; with SK-MEL-2 melanoma, 86.7%; in the assay with EKVX NSCLC, 90.5%; with UO-31 renal it was 84.8%. Also, the growth with ACHN renal is 96%; in the assay on CAKI-1 renal it was 89%; with A498 renal it was 104%; in the assay on CCRF-CEM leukemia, 77.9%; in the assay on MOLT-4 leukemia, 91.1%.
As for `O=C(COc1ccc(NC(=O)Nc2ccc(Cl)cc2)cc1)N/N=C/c1ccccc1`, the growth in the assay with HCT-15 colon is -80.3% (active); with HT29 colon it was -87.4% (active); in the assay on SNB-75 CNS it was -37.4% (active); with U251 CNS, -86.2% (active); in the assay on PC-3 prostate, -72.9% (active); in the assay on SK-MEL-5 melanoma, -94% (active). In addition, the growth is -87.5% (active) in the assay with UACC-62 melanoma; -97.5% (active) in the assay on LOX IMVI melanoma; -84.9% (active) in the assay with SK-MEL-28 melanoma; -84.3% (active) in the assay with SK-MEL-2 melanoma; -58.5% (active) in the assay on EKVX NSCLC; -14% (active) in the assay on UO-31 renal. The growth was -77.4% (active) in the assay on ACHN renal, -94.3% (active) in the assay with A498 renal, -13.7% (active) in the assay with CCRF-CEM leukemia and 9.72% (active) in the assay with MOLT-4 leukemia.
For `CC(=O)OC[C@@]1(C)C2CC[C@]3(C)C(CC=C4C5CC(C)(C)CC[C@]5(C(=O)Nc5cccc(C)c5)CC[C@]43C)[C@@]2(C)C[C@@H](OC(C)=O)[C@@H]1OC(C)=O` (stereo not given in full), the growth is 30.9% with HCT-15 colon; 25.5% with HT29 colon; 67.9% in the assay with SNB-75 CNS; 29.4% with PC-3 prostate; 3.77% (active) in the assay on SK-MEL-5 melanoma; 45.4% in the assay on UACC-62 melanoma. Besides, the growth in the assay on LOX IMVI melanoma is 11.6%; in the assay with SK-MEL-28 melanoma, 62.3%; in the assay with SK-MEL-2 melanoma, 38.7%; in the assay with EKVX NSCLC, 30.7%; in the assay with UO-31 renal it was 37.4%; with TK-10 renal, 52.9%. Moreover, the growth with ACHN renal is 38.8%; in the assay with CAKI-1 renal, 42.2%; in the assay on A498 renal, 59.6%; in the assay on CCRF-CEM leukemia it was 30.4%; in the assay with MOLT-4 leukemia, 30.7%.
